This passage reports growth results from PubChem BioAssay (NCI).

The panel holds about 83,000 compounds, 20% with a hit somewhere; the sample as a whole holds those more often.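 Values shown are percent growth following 48 h exposure of cells in 96-well plates to a single concentration of compound; below 10 was considered active.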 Unmarked numbers belong to inactive results. Calls of active or inactive are those of the source.

Common to all, as to experiment: NCI-60 one-dose screen, 48 h (100 = growth as untreated, 0 = no growth, -100 = all killed)
Holding throughout (settings): 10 µM unless noted

In assay [1] the test system is NCI-H23 lung.
Assay [2] relates to NCI-H226 lung.
Assay [3] concerns NCI-H322M lung.
Assay [4] deals with HOP-62 NSCLC.
Assay [5] deals with NCI-H460 lung.
Assay [6] concerns HOP-92 NSCLC.
Assay [7] has as its system NCI-H522 lung.
The test system of assay [8] is A549/ATCC NSCLC.
The subject of assay [9] is 786-0 renal.
Assay [10] relates to COLO 205 colon.
Assay [11] has as its system DU-145 prostate.
Assay [12] deals with K-562 leukemia.
For assay [13], the system named is MALME-3M melanoma.
Assay [14] relates to MDA-MB-231 breast.
Assay [15] has as its system RXF 393 renal.
Assay [16] relates to SF-268 CNS.
Assay [17] deals with SF-295 CNS.
In assay [18] the test system is SF-539 CNS.
Assay [19] relates to UACC-257 melanoma.
Assay [20] relates to M14 melanoma.

On to `Cn1nccc1Nc1nccc(-c2ccn([C@H](CO)c3ccc(Cl)c(F)c3)c(=O)c2)n1`, for which the growth is 68.5% in assay [1]; 110% in [2]; 61% in [3]; 78.8% in assay [4]; 99.5% in [5]; 103% in [6]. Besides, the growth in assay [7] was 71.2%; in [8] it was 72.3%; in assay [9], 93%; in assay [10], 14.4%; in assay [11], 93.5%; in assay [12], 84.2%. The growth in assay [13] was 0.796% (active); in [14], 90.8%; in assay [15] it was 108%; in [16], 96.4%; in [17], 98.3%; in [18], 104%. Besides, the growth in assay [19] was 1.1% (active); in assay [20], 24.3%.
Regarding `O=[N+]([O-])c1cc(Br)cc2c1[nH]c1ccc(Br)cc12`, the growth in assay [1] was 58%; in assay [2] it was 53.9%; in [3], 58%; in assay [4], 39.2%; in [5] it was 73.5%; in assay [6], 44.2%. The growth in [7] is 63.5%; in [8], 52.3%; in [9], 44.3%; in [10], 52.1%; in [11], 77.1%; in assay [12], 55.5%. The growth was 66.3% in assay [13]; 58.4% in [14]; 43.6% in [15]; 73.4% in assay [16]; 49.9% in assay [17]; 84.6% in [18]. For the same compound, the growth was 88.7% in assay [19] and 70.5% in assay [20].
Regarding `CN(N)c1nc2sc3c(c2c(=O)[nH]1)CCCC3`, the growth in assay [1] was 93.5%; in assay [2], 101%; in assay [3], 96.9%; in assay [4], 76.6%; in assay [5] it was 104%; in [6] it was 107%. Further, the growth in [7] was 89.2%; in assay [8], 81.1%; in assay [9], 98.2%; in assay [10], 100%; in assay [11], 101%; in [12], 109%. For the same compound, the growth in [13] was 88.7%; in [14], 102%; in [15], 108%; in assay [16], 95.9%; in assay [17], 93%; in assay [18], 98.7%. Besides, the growth in [20] was 98.7%.
For the compound `Cc1ccc(F)c(NC(=O)Nc2ccc(-c3cccc4[nH]nc(N)c34)cc2)c1`, the growth in assay [1] is 9.14% (active); in assay [2], 57.6%; in assay [3], 21.5%; in [4], -7.49% (active); in assay [5] it was 10.2%; in assay [6], 63.8%. Further, the growth in assay [7] was -23.3% (active); in assay [8] it was -50.5% (active); in assay [9], 36.4%; in assay [10] it was -48.7% (active); in assay [11], 27.5%; in [12], 7.81% (active). For the same compound, the growth in assay [13] was -4.64% (active); in assay [14], 9.7% (active); in [15], -20.1% (active); in assay [16], 30%; in assay [17], 42.8%; in assay [18], 3.67% (active). The growth was 16% in assay [19] and 28.3% in assay [20].
As to `Cn1ccnc1C(=O)/C=C/c1ccc(CC(=O)Nc2ccc(C(F)(F)F)cc2)cc1`, the growth in assay [1] was 19.4%; in assay [2], 48.5%; in [3] it was 6.96% (active); in assay [4] it was -33.7% (active); in assay [5], -0.126% (active); in assay [6], 38.3%. Further, the growth in assay [7] is -3.98% (active); in assay [8], 6.44% (active); in [9], 1.74% (active); in assay [10], 5.87% (active); in assay [11] it was 7.72% (active); in [12] it was 6.29% (active). Moreover, the growth was 77.5% in assay [13]; 8.95% (active) in assay [14]; -1.43% (active) in assay [15]; 16.4% in assay [16]; 7.9% (active) in assay [17]; -36.8% (active) in [18]. The results for the growth in [19] and in [20] were 77.9% and 21.3%, respectively.
`Cc1c(CN2CCN(C(=O)[C@H](C)O)CC2)sc2c(N3CCOCC3)nc(-c3cnc(N)nc3)nc12`: the growth in assay [1] is 6.62% (active); in [2], -4.64% (active); in assay [3] it was -26.1% (active); in assay [4] it was -10.3% (active); in assay [5] it was 3% (active); in assay [6] it was -24.6% (active). Moreover, the growth is -12.2% (active) in assay [7]; -20.8% (active) in assay [8]; -19% (active) in [9]; -32.3% (active) in assay [10]; 8.38% (active) in assay [11]; 17.6% in assay [12]. The growth in assay [13] is -52.3% (active); in assay [14], 7.09% (active); in assay [15], -40.1% (active); in [16], 12.1%; in assay [17], -45% (active); in [18] it was -47.5% (active). For the same compound, the figures for the growth in assay [19] and in assay [20] were -34.3% (active) and -21.4% (active), respectively.
Turning to `COC(=O)c1ccc2c(C(=Nc3ccc(N(C)C(=O)CN4CCN(C)CC4)cc3)c3ccccc3)c(O)[nH]c2c1`, the growth in assay [1] was 67.8%; in assay [2] it was 47%; in assay [3], 58.8%; in assay [4], 38.8%; in assay [5], 92%; in assay [6] it was 18.4%. Also, the growth was 39.1% in [7]; 45.8% in assay [8]; 41.4% in [9]; 34% in [10]; 78.3% in assay [11]; 3.75% (active) in assay [12]. Besides, the growth in assay [13] was 54.2%; in assay [14], 54.8%; in assay [15], 15.1%; in assay [16] it was 42.8%; in assay [17], 84.1%; in assay [18], 36.1%. The growth in assay [19] was 23%; in assay [20], 50.9%.
